# In PubChem BioAssay (NCI):
# Compounds without any hit were thinned out: in the full panel of roughly 83,000, 20% have a hit.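 Results are percent growth after 48 hours of single-concentration exposure. 100 means growth as in untreated cells, lower positive values show inhibition; negative values down to -100 show cell death.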 Values without a mark were called inactive. Activity calls are given as the source filed them. How the source made its calls: active means growth percent below 10; inactive means the rest.
# How the values were obtained:
# Test in all cases: NCI-60 one-dose screen, 48 h (100 = growth as untreated, 0 = no growth, -100 = all killed)
# Conditions in all cases: 10 µM unless noted
# [1] = test system: SK-MEL-2 melanoma
# [2] = test system: EKVX NSCLC
# [3] = test system: SN12C renal
# [4] = test system: UO-31 renal
# [5] = test system: TK-10 renal
# [6] = test system: ACHN renal
# [7] = test system: CAKI-1 renal
# [8] = test system: A498 renal
# [9] = test system: CCRF-CEM leukemia
# [10] = test system: MOLT-4 leukemia
SMILES,growth [1],growth [2],growth [3] [%],growth [4],growth [5] [%],growth [6],growth [7],growth [8],growth [9],growth [10]
N#Cc1c(-c2ccccc2)[nH]c2ncc(-c3ccccc3)n2c1=O,72.9%,75.3%,99.5,65.4%,120,83.4%,83.4%,102%,104%,101%
CN(C)c1ccc(-c2c(C#N)c(N)nn2C(=O)c2ccc(NC(=O)c3ccccn3)cc2)cc1,105%,91.6%,101,80.7%,110,87.2%,77.3%,96.6%,51.5%,99.5%
COc1ccc(C(=O)C/C(=C\c2ccc(Cl)cc2)C(=O)NCc2ccccc2)cc1,79.6%,95.6%,91.3,76%,72.7,92.7%,87.4%,88%,73.5%,72.9%
c1ccc([P+](c2ccccc2)(c2ccccc2)c2ccc3c4ccc([P+](c5ccccc5)(c5ccccc5)c5ccccc5)c5cccc(c6cccc2c63)c54)cc1,18.6%,12.8%,10.5,39.4%,52.2,41.3%,40.3%,-11.3% (active),26.5%,23.2%
CCOC(=O)c1c2c(n3cccc(F)c13)C(=O)c1ncccc1C2=O,72.4%,27.7%,25.6,-28.5% (active),36.8,7% (active),14.4%,24%,67.3%,69.3%
CCCCn1c(=O)[nH]c(N)c([C@@H]2c3c([nH]c(=O)n(CCCC)c3=O)Oc3ccc4ccccc4c32)c1=O,89.2%,84.5%,81,3.72% (active),73.7,2.15% (active),51.5%,101%,-15.9% (active),-8.45% (active)
COc1ccc(/C=C(\C#N)n2nnc3cc(F)c(F)cc32)cc1,50.9%,51.9%,58.9,52.8%,72.4,55.4%,54.4%,76.2%,24.3%,22.4%
CCC(C)N(CCNc1cc(OC)cc2cccnc12)CC(C)C (stereo not given),110%,95.5%,101,67.2%,101,85.6%,94.1%,92.8%,90.9%,87.4%
COc1c(B(O)O)cccc1-c1nc2c(F)cc3[nH]ncc3c2c2c1CCCC2,-6.26% (active),7.37% (active),15.8,-1.82% (active),16.2,0.144% (active),-28% (active),-64.6% (active),13.9%,7.73% (active)
CC(C)(C)[Si](C)(C)OC1[C@@H](CNC(=O)NC(=O)NC(N)=O)O[C@@H](n2cnc3c(NC(=O)Nc4ccccc4)ncnc32)[C@H]1O[Si](C)(C)C(C)(C)C (stereo not given in full),94.8%,90.5%,74.6,95.2%,88.9,77.3%,101%,101%,71.4%,54.3%
O=C(/C=C/c1ccccc1)Nc1ncc(Cc2ccccc2Cl)s1,25.7%,38.2%,37.2,39.2%,44.6,33.3%,26.2%,-6.96% (active),15.9%,34.2%
Cn1ccnc1C(=O)/C=C/c1ccc(CC(=O)Nc2cc(C(F)(F)F)cc(C(F)(F)F)c2)cc1,102%,89.8%,67.4,63.2%,106,84.5%,76.4%,90%,47.5%,14.7%
Cc1[nH]c(=O)[nH]c(=O)c1Br,148%,106%,98,105%,114,104%,92.9%,103%,107%,94%
NC(=O)c1cccc(-n2ccc3cc(NC(=O)c4ccc(N5CCOCC5)c(C(F)(F)F)c4)ccc32)n1,71%,47.8%,73.5,36.5%,86.9,46.6%,39.7%,15.7%,34.4%,52.5%
CCCC/C=C/[C@@H]1C[C@H]1CCO,98.7%,101%,94.3,87%,96.4,104%,98.9%,102%,101%,103%
CCOC(=O)c1c(NC(=O)c2cccc(C(F)(F)F)c2)sc2c(CN(C)C)c(O)ccc12,108%,98.8%,90,48.9%,113,45.5%,71.1%,82%,9.93% (active),43.4%
